Measurements as given in PubChem BioAssay.
Calls of active or inactive are those of the source. Unless noted, the rule behind the calls is not given here.

Legend:
[1] = system: XIP peptide (Xip251-270) binding; test: small-molecule binders of XIP peptide, primary screen, biochemical, small-molecule microarray, fluorescence 635/667 nm, 0.1 µg/mL protein (AID 1182); details: fluorescent protein binding, 635 nm, higher = more signal, called active from +8 up or from −8 down
XIP peptide (Xip251-270) = test: small-molecule binders of XIP peptide, primary screen, biochemical, small-molecule microarray, fluorescence 635/667 nm, 0.5 µg/mL protein (AID 1183); details: small-molecule microarray binding, fluorescence 635 nm; higher = more signal
[2] = Plasmodium falciparum growth inhibition, primary screen, strain 3D7, DAPI fluorescence, 100 nL (AID 1184);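 note: parasites grown inside human red blood cells in medium with human serum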; details: P. falciparum 3D7 growth, 3 d, higher = more signal
[3] = target: Homeobox protein Hox-A13 (Mus musculus) (UniProt Q62424); test: inhibitors of HoxA13-DNA binding, primary screen, biochemical, fluorescence polarization, labeled oligonucleotide (AID 1185); details: 15 min, higher = more signal, called active from +8 up or from −8 down
Homeobox protein Hox-A13 (Mus musculus), sequence (Q62424 whole entry, looked up): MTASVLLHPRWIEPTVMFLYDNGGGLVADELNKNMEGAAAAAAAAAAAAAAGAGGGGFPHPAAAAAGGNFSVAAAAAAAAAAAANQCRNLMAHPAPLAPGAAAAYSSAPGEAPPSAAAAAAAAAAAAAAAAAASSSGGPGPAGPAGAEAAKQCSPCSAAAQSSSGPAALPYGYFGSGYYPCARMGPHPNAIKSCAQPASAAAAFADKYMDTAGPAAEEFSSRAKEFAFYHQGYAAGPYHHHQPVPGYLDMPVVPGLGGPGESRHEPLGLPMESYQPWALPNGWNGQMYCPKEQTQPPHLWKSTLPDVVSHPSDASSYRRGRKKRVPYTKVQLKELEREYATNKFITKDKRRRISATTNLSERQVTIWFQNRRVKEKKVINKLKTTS

[4] = inhibitors of hydroxyurea-induced Chk1 phosphorylation, primary screen, imaging, HeLa, phospho-Chk1 antibody, percent positive cells (AID 1186); details: hydroxyurea-induced phospho-Chk1 immunofluorescence imaging, higher = more signal
[5] = inhibitors of hydroxyurea-induced Chk1 phosphorylation, primary screen, imaging, HeLa, phospho-Chk1 nuclear intensity (AID 1187); details: hydroxyurea-induced phospho-Chk1 immunofluorescence imaging, higher = more signal

Compound | composite z-score [1] | composite z-score (XIP peptide (Xip251-270)) | z-score [2] | z-score [3] | z-score [4] | z-score [5]
O=C(O)[C@H]1C[C@H]2C(=O)N3CCC[C@H]3C(=O)N2[C@H]1c1ccc(O)cc1 | -0.469 (inactive) | -0.0016 | 0.351 | -1.01 (inactive) | 0.272 (inactive) | 0.267 (inactive)
CC#CC(=O)Oc1ccc(Br)cc1C=CC(=O)OCC | 1.17 (inactive) | -0.101 | -1.65 | -3.79 (inactive) | 0.309 (inactive) | -1.03 (inactive)
O=C1C2C=CC(C(O)c3ccc4c(c3)OCO4)N(Nc3ccc([N+](=O)[O-])cc3)C2C(=O)N1c1ccccc1 (stereo not drawn) | -0.164 (inactive) | 0.473 | -0.54 | -4.87 (inactive) | 0.0611 (inactive) | -0.825 (inactive)
[N-]=[N+]=Nc1ccccc1C[C@]1(C(=O)NCC(O)CO)N=C(c2ccc(OCCCO)cc2)O[C@H]1c1ccccc1 (stereo partly drawn) | 0.474 (inactive) | 0.511 | -1.9 | -5.96 (inactive) | 0.178 (inactive) | -0.365 (inactive)
COCCOC(=O)N1C(=O)[C@@]2(c3cc(C#CC4(O)CCCCCC4)ccc31)[C@H](C(=O)Nc1nc3ccccc3s1)[C@H]1C(=O)O[C@H](c3ccccc3)[C@H](c3ccccc3)N1[C@@H]2c1ccc(OCCO)cc1 | -0.148 (inactive) | 0.712 | -1.71 | 0.447 (inactive) | -0.086 (inactive) | -0.0454 (inactive)
C=CCC(OC(C)=O)[C@@H]1[C@@H](N(Cc2ccc(-c3ccccc3)cc2)C(=O)Cc2ccc(F)cc2)c2cc(OCCCO)ccc2N1C(=O)c1ccc2ccccc2c1 (stereo partly drawn) | -0.568 (inactive) | -0.245 | -2.17 | -1.35 (inactive) | 0.295 (inactive) | -0.009 (inactive)
COc1ccc([C@H]2OC[C@@H]3CCC(=O)N32)cc1 | 0.467 (inactive) | 0.394 | 0.401 | 0.119 (inactive) | -0.208 (inactive) | -0.183 (inactive)
O=C1[C@H]2C=C(I)[C@H](C[C@@H]2OCCCCO)[C@@]12CO2 | -0.294 (inactive) | -0.425 | 1.1 | -1.94 (inactive) | 0.239 (inactive) | -0.203 (inactive)
C#CCNCc1ccccc1 | -0.609 (inactive) | 0.118 | -0.158 | -0.0595 (inactive) | 0.213 (inactive) | -0.392 (inactive)
O=C(NC1CC1)[C@@H]1c2ccccc2C(=O)N(C2Cc3ccccc3C2)[C@H]1c1ccc(CO)cc1 | 0.456 (inactive) | 0.657 | -0.69 | -1.14 (inactive) | -0.217 (inactive) | 0.0084 (inactive)
CN1C(=O)C2C=CC(C(O)c3ccccc3)N(N3CCCCC3)C2C1=O (stereo not drawn) | 0.344 (inactive) | 0.797 | -0.261 | -5.01 (inactive) | 0.246 (inactive) | -0.455 (inactive)
CC(C)[Si](C#CCCCC#N)(O[C@H](c1ccccc1)c1cn(Cc2cccc(Cl)c2)nn1)C(C)C | -0.186 (inactive) | 0.605 | -1.06 | -0.527 (inactive) | -0.628 (inactive) | -0.968 (inactive)
O=C1OCCC=C[C@H]2OC34C=CCN(c5ccc(Cl)cc5)C(=O)[C@H]3N(CCCO)C(=O)[C@@H]4C12 (stereo partly drawn) | -0.869 (inactive) | -0.481 | -1.83 | -3.2 (inactive) | -0.511 (inactive) | -0.536 (inactive)
COc1ccc([Si](C)(C)[C@@H]2[C@@H](CCn3cc(CCO)nn3)O[C@]3(C(=O)N(Cc4cccc(N5C(=O)c6cccc7cccc5c67)c4)c4ccccc43)[C@H]2C)cc1 | 1.49 (inactive) | 0.589 | -2.81 | -2.66 (inactive) | -0.953 (inactive) | -0.813 (inactive)
CCOC(=O)C1=C[C@@H](C(C)C)N(S(=O)(=O)c2ccc(C)cc2)[C@H]1c1ccccc1F | 1.01 (inactive) | 0.489 | -0.864 | -1.17 (inactive) | 0.503 (inactive) | 0.969 (inactive)
O=C1C2C=CC(C(O)c3ccc(F)cc3)N(Nc3ccc([N+](=O)[O-])cc3)C2C(=O)N1c1ccccc1 (stereo not drawn) | 0.224 (inactive) | 0.942 | -0.255 | -4.16 (inactive) | 0.137 (inactive) | 0.653 (inactive)
CCCC=C(CCC)[C@@H](NC(=O)OCC(C)C)c1ccccc1 | -0.0053 (inactive) | 0.45 | -1.02 | 2.97 (inactive) | 0.714 (inactive) | 0.115 (inactive)
O=C1OCC=C[C@H]2OC34C=CCN(Cn5nnc6ccccc65)C(=O)[C@H]3N(CCCCCO)C(=O)[C@@H]4[C@@H]12 (stereo partly drawn) | 0.537 (inactive) | 0.193 | -0.133 | -3.27 (inactive) | -0.288 (inactive) | -0.398 (inactive)
C=CCNC(=O)[C@H]1[C@@H]2C(=O)O[C@@H](c3ccccc3)[C@@H](c3ccccc3)N2[C@@H](c2ccc(O)cc2)[C@]12C(=O)Nc1ccc(C#CCCO)cc12 | -0.0879 (inactive) | -0.227 | 0.093 | -4.04 (inactive) | -0.266 (inactive) | -0.136 (inactive)
COc1cc(CO)cc(I)c1O[C@H]1C=C(C(=O)NCCO)C[C@@H](NC[C@@H]2CCCO2)[C@@H]1O | 0.546 (inactive) | 0.711 | -1.22 | -6.95 (inactive) | -0.399 (inactive) | -1.01 (inactive)
O=C1O[C@@H](c2ccccc2)[C@@H](c2ccccc2)N2[C@@H](c3ccccc3OCCO)[C@]3(C(=O)Nc4ccccc43)[C@@H](C(=O)O)[C@H]12 | 1.14 (inactive) | 0.457 | -0.6 | -6.35 (inactive) | 0.405 (inactive) | 0.5 (inactive)
CCC(CC)C(O)C1C=CC2C(=O)N(c3ccccc3)C(=O)C2N1Nc1ccccc1 (stereo not drawn) | 0.285 (inactive) | 0.816 | 0.0789 | -3.76 (inactive) | 0.263 (inactive) | 0.0193 (inactive)

Compound | composite z-score [1] | composite z-score (XIP peptide (Xip251-270)) | z-score [2] | z-score [3] | z-score [4] | z-score [5]
COC(=O)[C@@]1(Cc2ccccc2)[C@H]2c3cc(C(=O)N(C)C)n(Cc4ccc(OC)c(OC)c4)c3C[C@H]2CN1C(=O)c1ccccc1 | 0.713 (inactive) | 0.664 | -1.44 | -4.39 (inactive) | 0.639 (inactive) | 0.614 (inactive)
COC(=O)[C@@]1(CCC(=O)OC(C)(C)C)N=C(c2ccc(OCCCO)cc2)O[C@H]1c1ccccc1 | 0.485 (inactive) | 0.732 | -2.43 | -4.58 (inactive) | -0.17 (inactive) | 0.284 (inactive)
CC(C)[Si](C#CCCCC#N)(Oc1ccccc1Br)C(C)C | 0.983 (inactive) | -0.0206 | 0.306 | -1.08 (inactive) | 0.365 (inactive) | 0.0882 (inactive)
O=c1cccc(-c2ccccc2Cl)o1 | -0.143 (inactive) | -0.231 | 0.382 | -0.226 (inactive) | 0.266 (inactive) | -0.26 (inactive)
COC(=O)[C@@]1(Cc2ccc(OC)cc2)[C@H]2c3cc(C(=O)N4CCCC4)n(CCSCCO)c3C[C@H]2CN1C(=O)c1ccccc1 | 0.0308 (inactive) | 0.826 | -1.44 | -5.24 (inactive) | 1.35 (inactive) | 1.04 (inactive)
CCN(CC)c1ccc(N2CC=CC34O[C@@H]5/C=C\CCC(C)OC(=O)C5[C@H]3C(=O)N(CCCCCO)[C@@H]4C2=O)cc1 (stereo partly drawn) | -0.474 (inactive) | 0.102 | -0.0194 | -5.39 (inactive) | 0.489 (inactive) | 0.673 (inactive)
CC(c1ccccc1)C(O)C1C=CC2C(=O)N(C)C(=O)C2N1NC(=O)OC(C)(C)C (stereo not drawn) | 2.04 (inactive) | 0.63 | 1.05 | -2.6 (inactive) | -0.129 (inactive) | -0.0976 (inactive)
C=CCC(OC(C)=O)[C@@H]1[C@@H](N(Cc2cc3ccccc3o2)C(=O)Cc2ccc(OC)cc2)c2cc(OCCCO)ccc2N1C(=O)c1ccc2ccccc2c1 (stereo partly drawn) | 0.0999 (inactive) | 0.167 | -2.47 | -1.6 (inactive) | 0.556 (inactive) | 0.877 (inactive)
C=C(C(=O)CC[C@H](OC(C)=O)c1ccccc1OCCO)C(C)C | -0.571 (inactive) | 0.332 | -2.09 | -0.163 (inactive) | -0.145 (inactive) | -0.0797 (inactive)
O=C(CS)NCCCCCNC(=O)[C@H]1C[C@H]2C(=O)NCC(=O)N2[C@H]1c1ccc(O)cc1 | -0.344 (inactive) | 0.149 | 0.201 | -1.2 (inactive) | -0.831 (inactive) | -0.795 (inactive)
O=C1NC(=O)C2C1C=CC(C(O)C=Cc1ccc([N+](=O)[O-])cc1)N2Nc1ccc(Cl)cc1Cl (stereo not drawn) | 2.22 (inactive) | 0.692 | -0.143 | -5.55 (inactive) | 0.104 (inactive) | -0.171 (inactive)
NCCCCCNC(=O)[C@H]1C[C@H]2C(=O)N3CCC[C@H]3C(=O)N2[C@H]1c1ccc(O)cc1 | 0.705 (inactive) | 0.718 | -0.0006 | -2.09 (inactive) | -0.15 (inactive) | -0.265 (inactive)
O=C1NC(=O)C2C1C=CC(C(O)c1ccc(I)cc1)N2Nc1ccc(Cl)cc1Cl (stereo not drawn) | 0.9 (inactive) | 0.284 | 0.692 | -3.94 (inactive) | 0.0215 (inactive) | 0.33 (inactive)
CO[C@H]1O[C@H](CO)[C@@H](OC(=O)Nc2ccccc2)[C@@H]2OC(=O)[C@@H](Cc3ccc4ccccc4c3)C/C=C/C[C@H](Cc3ccc4ccccc4c3)C(=O)O[C@@H]12 | 1.97 (inactive) | 0.748 | -0.492 | -3.03 (inactive) | -0.956 (inactive) | -0.96 (inactive)
COCCCNC(=O)[C@@]1(Cc2ccccc2CN=[N+]=[N-])N=C(c2ccc(OCCCO)cc2)O[C@H]1c1ccccc1CN=[N+]=[N-] | 1.01 (inactive) | 0.443 | -2.23 | -4.09 (inactive) | -0.485 (inactive) | -0.763 (inactive)
CCCC[C@@H]1C[C@H]1[C@@H](NC(=O)c1cccnc1)c1ccc(Cl)cc1 | -1.19 (inactive) | -1.83 | -0.577 | 1.33 (inactive) | -0.308 (inactive) | -0.437 (inactive)
Cc1ccc(S[C@]2(C(=O)O)CC(=O)N(Cc3ccccc3C(F)(F)F)[C@@H]2c2ccc(CO)cc2I)cc1 | 0.397 (inactive) | 0.773 | 0.182 | -2.74 (inactive) | -0.157 (inactive) | 0.408 (inactive)
COCC(=C=CC[C@H](O)c1ccccc1OCCO)CCO | 2.87 (inactive) | -0.501 | -0.549 | -2.98 (inactive) | 0.387 (inactive) | -0.186 (inactive)
[N-]=[N+]=NCc1ccccc1[C@H]1OC(c2ccc(OCCCO)cc2)=N[C@@]1(Cc1ccccc1)C(=O)N1CCCCC1 | -0.178 (inactive) | 0.625 | -2.4 | -4.35 (inactive) | -0.959 (inactive) | -1.5 (inactive)
CC(=O)NCCCC[C@@H]1NC(=O)[C@H]2C[C@@H](C(=O)NCCCCCNC(=O)CS)[C@@H](c3ccc(O)cc3)N2C1=O | 0.184 (inactive) | 0.805 | 0.147 | -3.02 (inactive) | 0.0401 (inactive) | 0.176 (inactive)
NC(=O)NCC#Cc1ccc2c(c1)[C@]1(C(=O)N2)[C@H](C(=O)O)[C@H]2C(=O)O[C@H](c3ccccc3)[C@H](c3ccccc3)N2[C@@H]1c1ccc(O)cc1 | 0.88 (inactive) | 0.275 | 0.137 | -5.06 (inactive) | 0.0315 (inactive) | 0.118 (inactive)
